According to PubChem BioAssay (NCI):
This is part of a sample that, as a whole, favours compounds with a hit. Of some 79,000 tested, about 15% had one in any assay. A number with no mark means an inactive call. Activity calls are given as the source filed them. No stated cut-off is given here; in the data, active means growth inhibition above about 70%; inactive means the rest.

Assay: NCI Yeast Anticancer Drug Screen. Data for the rad50 strain (AID 155);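 further: 0% = growth of vehicle-only cultures of the same strain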
Conditions: S. cerevisiae rad50 strain growth inhibition; at 5.0 µM (retest, dose inferred, filed as 0.5); active compounds read high
Summary of the method: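 Compounds were tested on a yeast strain with an engineered DNA damage repair alteration; the reported value is growth inhibition normalised to vehicle treatment.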
With `CC12CCC(=O)C=C1CCC1C2CCC2(C)C(O[Si](C)(C)OC3CCC4C5CCC6=CC(=O)CCC6(C)C5CCC34C)CCC12` (stereo not given) the growth inhibition was 3%. With `CC1=C[C@H]2O[C@H]3C[C@H]4OC(=O)/C=C\C=C\C(=O)OCC[C@@H](C)[C@H](O)C(=O)OC[C@@]2(CC1)[C@@]4(C)[C@]31CO1` the growth inhibition was 99% (active). With `CCCCCCCC[As](C)(=O)O` the growth inhibition was -151%. For `OC1C2[C@@H](O)CCCN2C[C@@H](O)[C@H]1O` (stereo not given in full), the growth inhibition was 15%. In the case of `COC1(O[C@H]2CC[C@H]3[C@@H]4CCC5=CC(=O)CC[C@]5(C)[C@H]4CC[C@]23C)CCCCC1`, the growth inhibition is reported as 3%. For `O=[N+]([O-])c1ccc(CS(=O)(=O)C(Cl)(Cl)Cl)o1`, the growth inhibition was 39%. With `CC([CH2][Hg][Cl])c1ccccc1` (stereo not given) the growth inhibition was 99% (active). For `CC(C)CC[CH2][Pb]([CH2]CCC(C)C)([CH2]CCC(C)C)[O]C(=O)C(Cl)(Cl)Cl`, the growth inhibition was 14%. With `COC1OC(OC)[CH]([Hg][Cl])C1OC` (stereo not given) the growth inhibition was 99% (active). With `S=C=[N][Sn]([N]=C=S)([c]1ccccc1)[c]1ccccc1.c1ccc2nc(-c3ccc4ccccc4n3)ccc2c1` the growth inhibition was 72% (active). For `CSCCC([NH-])C(=O)O.CSCCC([NH-])C(=O)O.[Zn+2]` (stereo not given), the growth inhibition was 2%. For `C[PH+](C)C.C[PH+](C)C.[Au]`, the growth inhibition was 36%. In the case of `O=C(O)C(Br)C(Br)C(=O)O.[Ag]` (stereo not given), the growth inhibition is reported as 99% (active). In the case of `CCC1CN1P(=O)(Oc1ccccc1)N1CC1CC` (stereo not given), the growth inhibition is reported as -2%. Work on `CCCCCc1cc(O)c(CCCC)c(O)c1` yielded a growth inhibition of -107%. Work on `N#CC(Cl)(Cl)CCl` yielded a growth inhibition of 6%. In the case of `O=C(Cc1c2ccccc2cc2c1ccc1ccccc12)N(CCCl)CCCl`, the growth inhibition is reported as 61%. With `CC[C@@]1(O)C(=O)OCc2c1cc1n(c2=O)Cc2cc3c(OC)cccc3nc2-1` the growth inhibition was 96% (active). For `CCOC(=O)NP(=O)(NNc1ccccc1)NNc1ccccc1`, the growth inhibition was 79% (active). `C=C1C(=O)O[C@@H]2C[C@@H](C)[C@@H]3C=CC(=O)[C@@]3(C)[C@@H](O)[C@H]12` showed a growth inhibition of 16%. With `O=C(O)C(F)(F)F.[Ag]` the growth inhibition was 99% (active). `O=C(CBr)Nc1ccccc1` gave a growth inhibition of 40%. `C1=C[N-]c2c3c(ccc2=C1)=CC=C[N-]3.C1=C[N-]c2c3c(ccc2=C1)=CC=C[N-]3.F[P-](F)(F)(F)(F)F.[Cu+2]` gave a growth inhibition of 56%. With `O=[N+]([O-])/C=C/c1ccccc1Cl` the growth inhibition was 91% (active). In the case of `CCOP(=S)(OCC)SSSP(=S)(OCC)OCC`, the growth inhibition is reported as 6%. For `CCOC(=O)c1ccc(N=Cc2ccc(N(CCCl)CCCl)cc2C)cc1`, the growth inhibition was -4%. With `COc1ccc2c(c1)CCC(N1CCCC(=O)C1)C2` (stereo not given) the growth inhibition was 9%. For `CCCCCCC(=O)[O][Hg][c]1ccccc1`, the growth inhibition was 99% (active). `CCC[CH2][Sn]1([CH2]CCC)[O]C(=O)c2cccnc2[S]1` gave a growth inhibition of 40%. With `C[AsH](C)CC[AsH](C)C.C[AsH](C)CC[AsH](C)C.C[AsH](C)CC[AsH](C)C.[Ni]` the growth inhibition was 79% (active). With `O=c1[nH]c2ccccc2n1C1CCN(CCCC(c2ccc(F)cc2)c2ccc(F)cc2)CC1` the growth inhibition was -10%. Compound `O=[C-]c1ccccc1[C-]=O.[Pd+2].c1ccc([PH+](c2ccccc2)c2ccccc2)cc1.c1ccc([PH+](c2ccccc2)c2ccccc2)cc1` has a growth inhibition of 11%. `c1ccc(C(c2ccccc2)c2cccnc2)cc1` gave a growth inhibition of 61%. `C#CC[As+](c1ccccc1)(c1ccccc1)c1ccccc1` gave a growth inhibition of 31%. Work on `CC[CH2][Pb]([CH2]CC)([CH2]CC)[O]C(C)=O` yielded a growth inhibition of 54%. With `CC[PH+](CC)CC.[Cl][Au]` the growth inhibition was 98% (active). With `CN(C)[PH+](N(C)C)N(C)C.CN(C)[PH+](N(C)C)N(C)C.[C-]#[O+].[C-]#[O+].[C-]#[O+].[C-]#[O+].[C-]#[O+].[C-]#[O+].[Co].[Co].[Hg]` the growth inhibition was 3%. Work on `CC1=C(N2CC2)C(=O)c2nc3n(c2C1=O)CCC3OC(=O)CCl` (stereo not given) yielded a growth inhibition of 28%. `[N-]=[N+]=Nc1c([N+](=O)[O-])c(=O)n2c3c(cccc13)CCC2` showed a growth inhibition of 46%. In the case of `CCC[CH2][Sn]1([CH2]CCC)[O]CC(CN2CCCCC2)[O]1` (stereo not given), the growth inhibition is reported as 25%.
